Assay results as given in PubChem BioAssay (NCATS).
Inconclusive results are not listed. Activity calls are given as the source filed them. Unless noted, how the calls were made is not given here.

Columns and labels:
[1] = qHTS profiling of the MIPE4 collection as inhibitors of Plasmodium falciparum (3D7) proliferation (AID 743344);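 further: scaled between DMSO vehicle wells and 0.29 µM artemisinin as full inhibition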; settings: P. falciparum 3D7 in erythrocytes, SYBR Green DNA fluorescence, 72 h; at 28.5 µM unless noted
How it was run: (§1)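 Parasite DNA was quantified by SYBR Green I fluorescence (ex 485, em 535 nm) after overnight lysis in saponin/Triton buffer at room temperature. Cultures at 0.3% parasitemia and 2.5% hematocrit were first exposed to compound for 72 h at 37 C; signals were normalised to artemisinin (0.29 uM) and vehicle wells.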

[2] = qHTS profiling of the MIPE4 collection as inhibitors of Plasmodium falciparum (DD2) proliferation (Rep 2) (AID 743346); settings: P. falciparum Dd2 in erythrocytes, SYBR Green DNA, 72 h; at 28.5 µM unless noted
How it was run: as §1

[3] = qHTS profiling of the MIPE4 collection as inhibitors of Plasmodium falciparum (HB3) proliferation (AID 743347);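 further: plate controls were DMSO vehicle wells for no effect and artemisinin wells for full effect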; settings: P. falciparum HB3 in erythrocytes, SYBR Green DNA, 72 h; at 28.5 µM unless noted
How it was run: as §1

[4] = High-throughput drug toxicity screening in the BPDCN cell line Gen2.2 (AID 1224824); settings: Gen2.2 BPDCN cells; at 45.8 µM (top of the series) unless noted;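 further: cells exposed to compounds for 48 h before reading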
How it was run: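 Gen2.2, 500 cells/well, phenol red-free RPMI/10% FBS/Pen-Strep; 48 h cpd, 37 °C/5% CO2; CTG lum, 15 min RT. Norm: DMSO = 100%, bortezomib 9.2 uM final = 0%.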

[5] = High-throughput drug toxicity screening in the BPDCN cell line Cal-1 (AID 1224825); settings: Cal-1 BPDCN cell viability, qHTS; at 45.8 µM (top of the series) unless noted;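 further: cells exposed to compounds for 48 h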
How it was run: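 Percent activity derived from CellTiter-Glo luminescence, scaling DMSO to 100% and 9.2 uM final bortezomib to 0%. BPDCN Cal-1 cells (500/well, RPMI plus 10% FBS) incubated with compounds 48 hours at 37C before reading.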

[6] = qHTS assay for measurement of the activity of small molecule inhibitors on Zika virus induced Caspase-3 activity in human iPSC derived neural progenitor cells (hNPCs) (AID 1224857; active means well fitted inhibition curve with a large enough effect; further: nearly all actives have a fitted effect of over 65% in size; further: potency means the concentration at half of the fitted maximal effect)
How it was run: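 Percent inhibition of virus-induced caspase-3/7 luminescence (Caspase-Glo), scaled between uninfected cells and Zika-infected cells. hNPCs received compound 1 hr before ZIKV at 2 FFU/cell, with 6 hours infection at 37 C.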

[7] = qHTS assay for measurement of the activity of small molecule inhibitors on Zika virus induced Caspase-3 activity in human astrocytoma cells (AID 1224859; active means well fitted inhibition curve with a large enough effect; further: potency means the concentration at half of the fitted maximal effect)
How it was run: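 Luminescent caspase-3/7 read-out (30 min reagent, room temperature) in human SNB-19 cells infected 6 h with ZIKV (2 FFU/cell) after 1 h compound pre-incubation; Data were normalised to uninfected and infected wells.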

[8] = qHTS profiling of the MIPE4 collection as inhibitors of Plasmodium falciparum (DD2) proliferation (AID 743345); settings: P. falciparum Dd2 in erythrocytes, SYBR Green DNA, 72 h; at 28.5 µM unless noted
How it was run: as §1

SMILES	parasite growth, % of DMSO control [1] [%]	parasite growth, % of control (lower = inhibition) [2]	growth, % of control [3]	cell viability, % of control (lower = more cytotoxic) [4]	viability (% of control) [5]	Potency [6]	Potency [7]	parasite growth remaining, % of DMSO control (lower = more inhibition) [8]
C=CC[N+]1([C@H]2C[C@H]3[C@@H]4CC[C@H]5C[C@H](O)[C@@H](N6CCOCC6)C[C@]5(C)[C@@H]4CC[C@]3(C)[C@H]2OC(C)=O)CCCC1	31.1	21.1%	40.8%	168%	116%	inactive	inactive	–
C[C@@H]1O[C@@H](O[C@H]2CC[C@@]3(C)[C@H](CC[C@@H]4[C@H]3C[C@@H](O)[C@]3(C)[C@@H](C5=CC(=O)OC5)CC[C@]43O)C2)C[C@H](O)[C@@H]1O[C@H]1C[C@H](O)[C@H](O[C@H]2C[C@H](O)[C@@H](O)[C@@H](C)O2)[C@H](C)O1 (stereo in doubt)	–	67.5% [at 57.5 µM]	57% [at 57.5 µM]	7.85% [at 92.2 µM]	4.87% [at 92.2 µM]	inactive	inactive	91.8% [at 57.5 µM]
CCCCC[C@H](O)C=C[C@H]1[C@H](O)CC(=O)[C@H]1CC=CCCCC(=O)O	–	56.3%	103%	31.5%	23.7%	inactive	inactive	11.2%
CCNC(=O)CCCC=CC[C@@H]1[C@H](C=CC(O)CCc2ccccc2)[C@@H](O)C[C@@H]1O (stereo not given in full)	–	60.3%	–	108%	21%	inactive	inactive	127%
Cc1ccccc1C(=O)c1ccc(Nc2ccc(Br)cc2N)cc1Cl	27.4	40%	28.4%	182%	79.6%	inactive	inactive	–
Cc1cnc(Nc2cccc(CN3CCOCC3)c2)nc1Nc1cccc(S(=O)(=O)NC(C)(C)C)c1	–	17.3%	7.02%	14%	3.36%	inactive	inactive	8.36%
Cn1c(=O)c(-c2c(Cl)cccc2Cl)cc2cnc(Nc3cccc(C(=O)O)c3)nc21	12.8	19.9%	15.5%	462%	77.7%	inactive	inactive	–
O=S(=O)(O)c1ccc2cc(N=Nc3cc(S(=O)(=O)O)c4cccnc4c3O)ccc2c1	–	77.8%	47.7%	63.9%	89.1%	inactive	inactive	87.9%
COc1cc(C=CC(=O)O)ccc1O	–	98.9%	82.4%	105%	96.5%	inactive	inactive	95%
CN(C)CCOc1ccc(C(=C(CCCl)c2ccccc2)c2ccccc2)cc1	–	19.5%	27%	103%	111%	inactive	inactive	–
O=C1NC(=O)C(=Cc2ccc(-c3ccc(F)cc3O)o2)S1	–	61.3%	34.2%	31.9%	92.1%	16.6 µM (active)	14.8 µM (active)	71.3%
